Bioassay records as filed in PubChem.
OPRM1-OPRD1 inv: mu-delta opioid heterodimer inverse agonism; P35372+P41143; cell-based MOR-DOR heterodimer luminescence; inhibition, % at 9.3 µM; 0.21% of 340,000 active; AID 504357; in the data active = inhibition above about 22%, passing the limit was not always enough;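 note: 0% = cells with DMSO and 100% = wells without cells with DMSO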
HTR5A inv ctr: HTR5A inverse agonism, opioid heterodimer counter-screen; HTR5A cell line, luminescence; P47898; inhibition, % at 9.3 µM; 0.083% of 340,000 active; in the data active = inhibition mostly above about 23%, no sharp cut-off; inactive = mostly below about 18%;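 note: 0% = cells with DMSO and 100% = no-cell wells with DMSO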
Target sequence (P47898 whole entry, looked up): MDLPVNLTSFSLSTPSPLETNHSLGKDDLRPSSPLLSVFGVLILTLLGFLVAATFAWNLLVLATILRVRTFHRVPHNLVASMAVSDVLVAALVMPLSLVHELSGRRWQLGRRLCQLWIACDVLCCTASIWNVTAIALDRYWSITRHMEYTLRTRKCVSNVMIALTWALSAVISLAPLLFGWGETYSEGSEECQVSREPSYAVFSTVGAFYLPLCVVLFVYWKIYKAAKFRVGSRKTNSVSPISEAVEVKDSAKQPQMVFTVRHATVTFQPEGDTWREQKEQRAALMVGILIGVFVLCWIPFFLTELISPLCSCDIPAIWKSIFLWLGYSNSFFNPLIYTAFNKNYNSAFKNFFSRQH
MOR-DOR ag: agonists of human mu-delta opioid receptor heterodimerization; P35372+P41143; 0.3% of 340,000 active; cells, OPRM1-OPRD1 heterodimerization, luminescence; AID 504326; activation, % at 9.3 µM; in the data active = activation above about 18%;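 note: 0% = vehicle-treated cells and 100% = reference agonist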
HTR5A ag: counter-screen for OPRM1-OPRD1 agonists: human HTR5A agonism. P47898. HTR5A agonist assay, luminescence, cell-based. activation, % at 9.3 µM. 0.61% of 340,000 active. AID 504692; in the data active = activation mostly above about 9.5%, no sharp cut-off; inactive = mostly below about 7.6%;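 note: 0% = cells with vehicle only and 100% = reference agonist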
An asterisk follows results filed as active. The list is not random: actives were taken first. Their share in the collection is about 1.1%.

SMILES	OPRM1-OPRD1 inv	HTR5A inv ctr	MOR-DOR ag	HTR5A ag
Cn1c(=O)c2c(nc(NCc3ccco3)n2C/C=C/c2ccccc2)n(C)c1=O	-41	-39	8	11*
CC(C)(C)C(=O)NC(=S)NNC(=O)c1ccc(-c2ccccc2)cc1	30*	87*	-6	-23
COCCNC(=O)C1CCC(CNS(=O)(=O)c2ccc3c(c2)CC(C)N3C(=O)C2CC2)CC1 (stereo unspecified)	17	17	-3	12*
COc1ccc(CN(C)CC(=O)Nc2ccccc2C(=O)NC2CC2)cc1OC	8	9	-2	-6
N#C/C(=C/c1ccncc1)c1nc2ccccc2c(=O)[nH]1	27	-10	-5	9
COc1ccc(NS(=O)(=O)c2cc(NS(=O)(=O)c3cc(C(=O)O)ccc3OC)ccc2C)cc1	20	13	-5	-7
CN(CC(=O)Nc1c(Cl)cccc1Cl)C(=O)c1ccc(-n2cncn2)c([N+](=O)[O-])c1	-5	-31	1	11*
Cc1ccc(NC(=O)c2oc3ccc(Br)cc3c2C)cc1S(=O)(=O)N1CCOCC1	4	-7	-1	3
COc1ccc(-c2oc3ccccc3c2C(=O)OCc2ccccc2)cc1	16	11	-3	-4
N#Cc1ccccc1S(=O)(=O)N1CCN(C(=O)c2cccc(S(=O)(=O)N3CCCC3)c2)CC1	5	1	-1	-1
COc1ccc(CCC(=O)Nc2ccc(S(=O)(=O)N3CCCC3)cc2)cc1OC	6	13	-2	-5
COCCCNC(=O)/C=C/c1cccc(Cl)c1	0	3	0	0
CCOC(=O)c1c(-c2ccc(C)o2)csc1NC(=O)COC(=O)c1cccs1	6	10	-1	11*
Cc1ccccc1-c1cc2c(nn1)-c1ccccc1C2=O	14	-10	-2	1
O=C(CN1C(=O)C2C3C=CC(C3)C2C1=O)OCC(=O)c1ccc([N+](=O)[O-])cc1 (stereo unspecified)	15	7	-3	-2
N#CCCN(C(=O)COC(=O)CCNS(=O)(=O)c1ccccc1)c1ccccc1	-2	1	1	5
CC1=NN(c2ccc(C)cc2)C(=O)/C1=C\C=C\c1ccccc1	1	-2	0	-6
COc1ccc(N2CCN(CCNC(=O)Nc3ccc(C)c(Cl)c3)CC2)cc1	-7	-5	1	1
CCc1noc(C)c1C(=O)Nc1nnc(C(CC)CC)s1	4	-6	-1	0
COc1ccccc1N=C(C)C1=C(O)CC(c2ccccc2)CC1=O (stereo unspecified)	1	-59	0	8.9*
CCOC(=O)c1c(-c2ccc(C)cc2)csc1NC(=S)NC(=O)c1ccccc1	3	21	-1	1
Cc1[nH]nc2nc(SCC(=O)NCCC3=CCCCC3)n(-c3ccc(Br)cc3)c(=N)c12	-124	-56	25*	15*
CN1CCN(C(=S)SCc2nc(N)nc(Nc3ccc(F)cc3)n2)CC1	3	-29	0	11*
COc1ccc(NC(=O)COC(=O)[C@@H]2CCCN2S(=O)(=O)c2ccccc2F)c(OC)c1	6	-16	-1	6
Cc1cccc(NC(=O)c2nc[nH]c2C(=O)N[C@@H](C)c2ccccc2)c1	-11	-28	2	10
SMILES	OPRM1-OPRD1 inv	HTR5A inv ctr	MOR-DOR ag	HTR5A ag
CCOc1cc(/C=C2\CN(C)C/C(=C\c3ccc(O)c(OCC)c3)C2=O)ccc1O	22	16	-5	-5
Cc1ccc(S(=O)(=O)N/N=C\c2ccc3c(c2)OCO3)c(C)c1	-13	-10	3	11*
Nc1cc(=O)nc(SCC(=O)N(C2CCCCC2)C2CCCCC2)n1-c1ccccc1	-17	-12	3	13*
Cc1cc(C)cc(OCC(=O)OC/C(O)=C(\C#N)c2nc3ccccc3[nH]2)c1	-211	-20	40*	23*
CC(C)CC1Nc2ncnc(N3CCN(c4ccccc4)CC3)c2N(Cc2ccccc2)C1=O (stereo unspecified)	-1	-3	0	1
CCC1=NC(c2ccc(OC)cc2)N(O)C1(C)C (stereo unspecified)	15	-4	-3	-1
CC(C)(C)NC(=O)CN(Cc1cccs1)C(=O)c1csnn1	4	-14	-1	-3
O=C(CNS(=O)(=O)c1ccccc1)N1CCCC1	15	2	-3	1
CN(C(=O)COC(=O)C12CC3CC(CC(Cl)(C3)C1)C2)c1ccccc1	-23	-40	4	11*
C/C=C(\C)CN1CCC(n2nccc2NC(=O)CCCc2ccccc2)CC1	5	9	-1	12*
C/C(=N/Nc1ccc([N+](=O)[O-])cc1)c1ccc(C)cc1C	-20	9	4	-4
CCOC(=O)C1=C(C)Nc2ccccc2N=C1NC(=O)C1CCN(C(=O)c2ccccc2C)CC1	9	2	-2	0
Cc1[nH]n2c(=O)c3c(nc2c1-c1ccc(Cl)cc1)CCC3	7	-56	-1	20*
O=C(NCc1ccncc1)C(=O)NC1CC1	1	-4	0	3
COc1cc(CNCCc2c[nH]c3ccccc23)ccc1OCc1ccc(F)cc1	-53	-6	9	11*
COc1cccc(CN2CC(C(=O)N(C)C3CCOCC3)CCC2=O)c1 (stereo unspecified)	3	-11	-1	0
COc1ccc(Oc2ccc(C(F)(F)F)cc2NC(=O)c2ccc(OC)cc2)cc1	-17	-25	3	-2
Cc1ccc(-c2nc3ncccn3c2Nc2ccc3c(c2)OCCO3)cc1	5	-1	-1	10*
Cc1noc(C)c1COC(=O)c1ccc2c(c1)S(=O)(=O)c1ccccc1C2=O	-39	-34	7	10*
CCN(CCCNC(=O)C1CCN(S(=O)(=O)c2cnc[nH]2)CC1)c1cccc(C)c1	-1	-8	0	11*
COc1ccc(NC(=O)c2[nH]c(C)c(C(C)=O)c2C)cc1S(=O)(=O)Nc1ccc(Br)cc1	9	-2	-2	13*
COc1ccc(S(=O)(=O)N2CCOC23CCN(S(=O)(=O)c2c(C)cc(C)cc2C)CC3)cc1	-24	8	4	11*
CSc1ccccc1NC(=O)COC(=O)CCC(=O)c1ccc(F)cc1	4	-33	-1	8.4*
O=C(CSc1cccc[n+]1[O-])c1ccc(Cl)s1	10	34	-2	13*
C/C(=N/N1CCN(Cc2ccccc2)CC1)c1ccc(Br)cc1	3	-10	-1	4
COc1ccccc1NC(=O)CSc1nncn1N	10	-2	-2	13*
Cc1ccc(S(=O)(=O)Nc2nc(C)c(C(=O)Nc3ccccc3)s2)cc1	6	-2	-1	1
Fc1ccc(NC(=S)NNc2ncc(C(F)(F)F)cc2Cl)c(F)c1	56*	39*	-10	-15
CCOc1ccccc1Nc1nc2ccccc2n2cnnc12	21	1	-4	0
Cc1c(CC(=O)N2CCN(C(=O)C3COc4ccccc4O3)CC2)c(=O)oc2c(C)c(O)ccc12 (stereo unspecified)	34*	13	-7	-3
